Consider five compounds from ChEMBL document CHEMBL1961873, “Compounds: GSK PKIS; Assays: Nanosyn kinase panel” (2012).

The target of assay [1] is Leukocyte tyrosine kinase receptor (Homo sapiens) (UniProt P29376). As to conditions: at 1 µM.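 Also: each value is the mean inhibition of LTK.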
Assay [2] addresses Tyrosine-protein kinase Lyn (Homo sapiens) (UniProt P07948). As to conditions: at 0.1 µM.
The target is the same in assay [3]. Particulars: at 1 µM.
The target is the same in assay [4]. Particulars: at 0.1 µM. The source holds these as a separate data set.
For assay [5] the target is unchanged. Particulars: at 1 µM. The source holds these as a separate data set.
Assay [6] concerns the target T1, Tyrosine-protein kinase Mer (Homo sapiens) (UniProt Q12866).
T1 sequence (whole entry): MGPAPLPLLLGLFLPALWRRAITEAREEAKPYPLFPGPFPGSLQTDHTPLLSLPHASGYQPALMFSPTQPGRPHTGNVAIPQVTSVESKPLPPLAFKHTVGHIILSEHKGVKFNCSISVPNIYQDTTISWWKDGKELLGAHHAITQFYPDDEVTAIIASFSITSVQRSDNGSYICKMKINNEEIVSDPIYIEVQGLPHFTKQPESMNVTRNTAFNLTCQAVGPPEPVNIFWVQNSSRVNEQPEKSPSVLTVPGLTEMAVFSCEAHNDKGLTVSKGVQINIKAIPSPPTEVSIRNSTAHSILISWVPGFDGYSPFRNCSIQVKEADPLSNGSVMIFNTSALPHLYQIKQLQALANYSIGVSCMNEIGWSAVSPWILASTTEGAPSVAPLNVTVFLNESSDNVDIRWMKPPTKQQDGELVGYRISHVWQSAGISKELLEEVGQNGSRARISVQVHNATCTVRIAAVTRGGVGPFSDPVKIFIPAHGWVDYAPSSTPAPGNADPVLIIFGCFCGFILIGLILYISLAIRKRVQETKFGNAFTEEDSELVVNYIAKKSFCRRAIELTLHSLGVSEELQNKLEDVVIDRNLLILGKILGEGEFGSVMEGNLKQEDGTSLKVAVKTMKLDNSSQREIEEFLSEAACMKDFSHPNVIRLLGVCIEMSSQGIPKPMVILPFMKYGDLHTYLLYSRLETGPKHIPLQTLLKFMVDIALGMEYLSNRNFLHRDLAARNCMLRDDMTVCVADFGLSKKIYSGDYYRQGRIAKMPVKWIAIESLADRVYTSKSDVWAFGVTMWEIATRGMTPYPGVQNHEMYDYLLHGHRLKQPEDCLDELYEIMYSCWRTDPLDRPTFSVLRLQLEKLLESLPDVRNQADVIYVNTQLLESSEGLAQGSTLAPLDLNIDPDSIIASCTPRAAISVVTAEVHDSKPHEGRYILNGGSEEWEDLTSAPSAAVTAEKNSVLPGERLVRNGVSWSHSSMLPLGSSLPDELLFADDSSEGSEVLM
Particulars: at 0.1 µM.

Assay [7] concerns the target T1, Tyrosine-protein kinase Mer (Homo sapiens). Particulars: at 1 µM.
Assay [8] has as its target Hepatocyte growth factor receptor (Homo sapiens) (UniProt P08581). Particulars: at 0.1 µM.
The target is the same in assay [9]. Particulars: at 1 µM.
The target in assay [10] is T2, Muscle, skeletal receptor tyrosine-protein kinase (Homo sapiens) (UniProt O15146).
T2 sequence (whole entry): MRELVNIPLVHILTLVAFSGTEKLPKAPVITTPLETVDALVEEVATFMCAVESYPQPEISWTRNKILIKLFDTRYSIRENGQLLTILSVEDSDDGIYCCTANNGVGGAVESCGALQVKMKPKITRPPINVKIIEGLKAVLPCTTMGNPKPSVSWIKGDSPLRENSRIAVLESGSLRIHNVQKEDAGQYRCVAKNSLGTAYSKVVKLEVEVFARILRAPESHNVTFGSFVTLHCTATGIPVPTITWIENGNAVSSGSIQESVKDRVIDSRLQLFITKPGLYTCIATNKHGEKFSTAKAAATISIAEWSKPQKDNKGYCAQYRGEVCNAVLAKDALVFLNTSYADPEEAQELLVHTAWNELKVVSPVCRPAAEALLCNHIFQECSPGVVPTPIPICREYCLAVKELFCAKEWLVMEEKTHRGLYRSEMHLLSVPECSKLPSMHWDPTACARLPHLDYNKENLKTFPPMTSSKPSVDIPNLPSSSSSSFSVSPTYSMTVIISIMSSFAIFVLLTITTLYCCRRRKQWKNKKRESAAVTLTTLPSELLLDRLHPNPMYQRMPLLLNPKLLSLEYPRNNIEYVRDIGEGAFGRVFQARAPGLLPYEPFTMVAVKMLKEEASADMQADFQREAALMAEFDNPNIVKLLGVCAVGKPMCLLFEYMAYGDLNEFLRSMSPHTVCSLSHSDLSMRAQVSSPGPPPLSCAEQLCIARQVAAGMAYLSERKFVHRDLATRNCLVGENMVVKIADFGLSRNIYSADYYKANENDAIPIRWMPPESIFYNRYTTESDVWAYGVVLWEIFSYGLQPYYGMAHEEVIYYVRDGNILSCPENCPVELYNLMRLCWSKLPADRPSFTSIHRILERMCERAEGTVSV
As to conditions: at 0.1 µM.

Assay [11] has as its target T2, Muscle, skeletal receptor tyrosine-protein kinase (Homo sapiens). As to conditions: at 1 µM.
Assay [12] has as its target Platelet-derived growth factor receptor alpha (Homo sapiens) (UniProt P16234). Particulars: at 0.1 µM.
Assay [13] shares this target. Particulars: at 1 µM.
Assay [14] deals with Platelet-derived growth factor receptor alpha (Homo sapiens), P16234 [D842V]. As to conditions: at 0.1 µM.
Platelet-derived growth factor receptor alpha (Homo sapiens), P16234 [D842V], sequence (P16234 whole entry D842V): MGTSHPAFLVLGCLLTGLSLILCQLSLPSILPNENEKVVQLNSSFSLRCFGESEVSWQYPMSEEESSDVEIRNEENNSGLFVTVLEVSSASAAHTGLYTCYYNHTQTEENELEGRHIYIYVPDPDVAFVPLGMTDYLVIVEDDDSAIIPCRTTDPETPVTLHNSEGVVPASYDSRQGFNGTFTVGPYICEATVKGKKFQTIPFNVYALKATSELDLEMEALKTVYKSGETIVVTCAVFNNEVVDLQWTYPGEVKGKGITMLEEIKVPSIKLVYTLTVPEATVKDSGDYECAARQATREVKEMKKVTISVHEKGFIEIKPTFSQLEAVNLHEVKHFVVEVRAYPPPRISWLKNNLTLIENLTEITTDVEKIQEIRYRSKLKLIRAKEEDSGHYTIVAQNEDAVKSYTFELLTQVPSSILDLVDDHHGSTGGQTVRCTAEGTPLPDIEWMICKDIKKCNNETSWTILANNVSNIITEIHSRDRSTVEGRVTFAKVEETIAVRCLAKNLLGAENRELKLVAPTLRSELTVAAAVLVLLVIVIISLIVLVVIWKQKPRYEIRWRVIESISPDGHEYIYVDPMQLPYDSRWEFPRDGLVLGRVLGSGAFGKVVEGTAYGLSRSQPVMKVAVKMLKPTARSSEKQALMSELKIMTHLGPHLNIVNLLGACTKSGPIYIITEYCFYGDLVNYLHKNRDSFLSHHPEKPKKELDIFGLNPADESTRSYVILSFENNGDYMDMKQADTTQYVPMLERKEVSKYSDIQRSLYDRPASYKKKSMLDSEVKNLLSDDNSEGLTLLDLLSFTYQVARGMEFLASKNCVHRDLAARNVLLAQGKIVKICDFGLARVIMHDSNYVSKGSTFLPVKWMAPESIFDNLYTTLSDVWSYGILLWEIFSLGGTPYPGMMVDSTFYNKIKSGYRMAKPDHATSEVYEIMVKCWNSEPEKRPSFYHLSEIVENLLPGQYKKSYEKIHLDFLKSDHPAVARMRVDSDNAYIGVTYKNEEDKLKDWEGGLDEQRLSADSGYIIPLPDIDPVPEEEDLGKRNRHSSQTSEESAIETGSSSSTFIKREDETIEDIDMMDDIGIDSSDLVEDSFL
Assay [15] has the same test system. Particulars: at 1 µM.
For assay [16], the system named is Platelet-derived growth factor receptor alpha (Homo sapiens), P16234 [T674I]. As to conditions: at 0.1 µM.
For assay [17] the test system is unchanged. As to conditions: at 1 µM.
Assay [18] deals with Platelet-derived growth factor receptor alpha (Homo sapiens), P16234 [V561D]. As to conditions: at 0.1 µM.
Assay [19] has the same test system. As to conditions: at 1 µM.
In assay [20] the target is Platelet-derived growth factor receptor beta (Homo sapiens) (UniProt P09619). As to conditions: at 0.1 µM.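 Also: reported value is the mean percent inhibition of the kinase.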

Platelet-derived growth factor receptor alpha (Homo sapiens), sequence (P16234 whole entry): as the sequence (P16234 whole entry D842V) above, with V842D counted along it
Hepatocyte growth factor receptor (Homo sapiens), sequence (P08581 whole entry): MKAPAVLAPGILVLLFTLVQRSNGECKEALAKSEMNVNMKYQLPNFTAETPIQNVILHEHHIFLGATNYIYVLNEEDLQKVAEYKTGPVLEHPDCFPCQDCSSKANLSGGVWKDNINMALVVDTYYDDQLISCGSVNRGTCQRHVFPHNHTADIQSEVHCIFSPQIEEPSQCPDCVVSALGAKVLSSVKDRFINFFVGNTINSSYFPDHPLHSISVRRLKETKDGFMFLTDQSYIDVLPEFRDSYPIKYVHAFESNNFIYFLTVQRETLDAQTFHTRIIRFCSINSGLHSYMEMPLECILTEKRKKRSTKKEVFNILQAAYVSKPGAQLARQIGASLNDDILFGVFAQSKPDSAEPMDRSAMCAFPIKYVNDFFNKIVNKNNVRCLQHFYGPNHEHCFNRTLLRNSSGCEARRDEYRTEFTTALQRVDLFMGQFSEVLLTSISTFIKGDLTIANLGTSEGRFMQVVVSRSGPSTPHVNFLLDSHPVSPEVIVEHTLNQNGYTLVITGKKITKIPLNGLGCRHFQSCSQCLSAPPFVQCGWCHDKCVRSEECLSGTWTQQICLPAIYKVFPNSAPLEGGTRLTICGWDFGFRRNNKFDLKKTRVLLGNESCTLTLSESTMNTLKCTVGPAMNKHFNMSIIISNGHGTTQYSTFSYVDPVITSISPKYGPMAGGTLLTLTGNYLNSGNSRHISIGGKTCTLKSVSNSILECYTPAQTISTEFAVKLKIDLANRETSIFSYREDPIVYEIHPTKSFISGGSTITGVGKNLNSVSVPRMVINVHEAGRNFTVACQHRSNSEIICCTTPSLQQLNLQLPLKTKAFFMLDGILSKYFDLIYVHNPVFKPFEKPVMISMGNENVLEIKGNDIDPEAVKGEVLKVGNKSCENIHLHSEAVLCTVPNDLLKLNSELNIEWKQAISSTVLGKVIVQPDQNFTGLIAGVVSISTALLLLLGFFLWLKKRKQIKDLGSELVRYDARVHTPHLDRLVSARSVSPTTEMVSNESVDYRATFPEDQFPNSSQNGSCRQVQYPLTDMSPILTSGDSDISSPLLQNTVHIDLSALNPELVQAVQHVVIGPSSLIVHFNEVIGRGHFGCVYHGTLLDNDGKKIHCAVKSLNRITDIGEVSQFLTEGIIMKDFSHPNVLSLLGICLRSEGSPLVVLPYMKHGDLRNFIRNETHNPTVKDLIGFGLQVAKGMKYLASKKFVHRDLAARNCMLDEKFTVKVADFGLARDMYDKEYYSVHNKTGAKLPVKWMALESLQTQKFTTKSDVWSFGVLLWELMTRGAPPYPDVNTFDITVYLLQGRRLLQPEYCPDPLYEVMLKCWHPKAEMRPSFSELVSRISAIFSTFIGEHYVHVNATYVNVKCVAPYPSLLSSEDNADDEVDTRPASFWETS
Tyrosine-protein kinase Lyn (Homo sapiens), sequence (P07948 2-512 limits assumed): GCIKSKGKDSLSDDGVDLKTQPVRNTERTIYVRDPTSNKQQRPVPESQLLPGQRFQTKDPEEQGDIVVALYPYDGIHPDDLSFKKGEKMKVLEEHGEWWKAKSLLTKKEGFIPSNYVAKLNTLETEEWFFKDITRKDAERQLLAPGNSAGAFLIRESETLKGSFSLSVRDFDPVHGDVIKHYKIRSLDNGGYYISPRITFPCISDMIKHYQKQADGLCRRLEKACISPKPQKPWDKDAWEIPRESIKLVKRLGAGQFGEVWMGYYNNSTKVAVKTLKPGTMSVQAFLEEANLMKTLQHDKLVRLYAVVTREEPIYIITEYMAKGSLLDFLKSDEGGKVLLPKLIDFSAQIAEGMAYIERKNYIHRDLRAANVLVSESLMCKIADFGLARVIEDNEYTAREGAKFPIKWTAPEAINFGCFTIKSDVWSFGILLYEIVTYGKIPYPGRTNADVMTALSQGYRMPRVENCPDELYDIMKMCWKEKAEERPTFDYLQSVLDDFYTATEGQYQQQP
Leukocyte tyrosine kinase receptor (Homo sapiens), sequence (P29376 whole entry): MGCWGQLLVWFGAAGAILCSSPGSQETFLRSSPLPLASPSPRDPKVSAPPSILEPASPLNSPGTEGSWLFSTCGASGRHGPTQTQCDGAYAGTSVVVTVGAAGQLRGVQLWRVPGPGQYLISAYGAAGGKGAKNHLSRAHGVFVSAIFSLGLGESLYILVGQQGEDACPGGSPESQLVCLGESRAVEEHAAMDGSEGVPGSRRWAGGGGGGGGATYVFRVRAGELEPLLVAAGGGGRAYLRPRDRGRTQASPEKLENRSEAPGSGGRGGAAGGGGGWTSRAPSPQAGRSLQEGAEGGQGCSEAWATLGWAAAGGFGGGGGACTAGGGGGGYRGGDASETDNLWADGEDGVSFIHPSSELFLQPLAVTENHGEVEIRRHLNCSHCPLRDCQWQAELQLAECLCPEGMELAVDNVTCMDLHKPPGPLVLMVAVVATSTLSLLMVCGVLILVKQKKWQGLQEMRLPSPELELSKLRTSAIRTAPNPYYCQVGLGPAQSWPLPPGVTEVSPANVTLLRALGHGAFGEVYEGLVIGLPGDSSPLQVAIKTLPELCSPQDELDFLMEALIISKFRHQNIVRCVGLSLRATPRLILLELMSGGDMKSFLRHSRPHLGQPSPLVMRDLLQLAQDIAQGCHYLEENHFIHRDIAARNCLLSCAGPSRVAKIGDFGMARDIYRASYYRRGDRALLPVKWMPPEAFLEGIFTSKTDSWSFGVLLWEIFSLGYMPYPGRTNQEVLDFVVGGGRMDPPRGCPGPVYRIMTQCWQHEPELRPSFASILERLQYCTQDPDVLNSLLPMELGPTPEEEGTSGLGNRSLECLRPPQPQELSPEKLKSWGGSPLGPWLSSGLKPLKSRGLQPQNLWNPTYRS

Usually inhibition stands for the drop in the measured response relative to a control, in per cent. As to `NS(=O)(=O)c1ccc(N/N=C2\C(=O)Nc3ccc(C(=O)NCCc4c[nH]cn4)cc32)cc1`, the inhibition is 7.32% in assay [1]; 8.15% in assay [2]; 15.6% in [3]; 5.07% in assay [4]; 12.6% in assay [5]; 0.87% in [6]. The inhibition in assay [7] came to 4.99%; in assay [8], 8.81%; in assay [9], 12.3%; in [10] it was 10.8%; in [11] it was 43.1%; in [12] it was 23.6%. Also, the inhibition worked out at 65.6% in assay [13]; 15.9% in assay [14]; 62.5% in assay [15]; 6.94% in [16]; 14.5% in assay [17]; 12.9% in [18]. Further, the inhibition in [19] worked out at 54.9%; in assay [20] it was 38.6%.

In the case of `CC(C)=Cc1cccc2c1/C(=N/Nc1ccc(S(N)(=O)=O)cc1)C(=O)N2`, the inhibition in assay [1] turned out to be 11.3%; in assay [2], 6.78%; in assay [3] it was 35.8%; in assay [4] it was 5.19%; in [5] it was 29.9%; in assay [6], 0.25%. Besides, the inhibition was 3.48% in assay [7]; -0.76% in [8]; 19.6% in [9]; 7% in [10]; 36.3% in assay [11]; 20.3% in assay [12]. Moreover, the inhibition in assay [13] was found to be 64.9%; in assay [14], 12.2%; in [15] it was 58.5%; in [16] it was 7.43%; in assay [17] it was 46.5%; in assay [18] it was 15%. The inhibition came out at 62.5% in [19] and 17.4% in assay [20].

For the compound `Cc1ccc(NC(=O)c2ccnc(N3CCCC3)c2)cc1-c1ccc(C(=O)NCC2CC2)cc1`, the inhibition in assay [1] was found to be 2.5%; in assay [2], 3.64%; in assay [3], 8.64%; in [4] it was 1.83%; in assay [5], 5.14%; in assay [6], 1.62%. Besides, the inhibition in [7] is 3.81%; in assay [8] it was 9.41%; in assay [9], 7.36%; in [10] it was 4.38%; in assay [11], 9.18%; in assay [12] it was 9.86%. Moreover, the inhibition in assay [13] is 20.7%; in [14], 3.63%; in assay [15], 5.68%; in assay [16], 6.03%; in assay [17], 5.86%; in assay [18] it was 2.7%. Also, the results for the inhibition in assay [19] and in assay [20] were 11.8% and 6.34%, respectively.

For the compound `COc1ccc(-c2coc3ncnc(N)c23)cc1`, the inhibition in assay [1] was found to be 2.3%; in assay [2] it was 5.38%; in assay [3] it was 5.54%; in assay [4] it was 3.09%; in assay [5], 7.61%; in assay [6] it was 2.63%. The inhibition in assay [7] is 2.9%; in assay [8], 10%; in assay [9], 6.47%; in assay [10] it was 4.06%; in assay [11], 9.1%; in assay [12], 8.72%. Besides, the inhibition stood at 16.2% in assay [13]; 3.41% in assay [14]; 6.25% in assay [15]; 5.4% in assay [16]; 5.37% in [17]; 6.46% in [18]. In addition, the inhibition came out at 28% in assay [19] and 3.23% in assay [20].

As for `Nc1nc(-c2ccc3c(c2)C(=Cc2cc(Br)c(O)c(Br)c2)C(=O)N3)cs1`, the inhibition was 17.4% in assay [1]; 0.87% in [2]; 6.57% in [3]; 0.59% in assay [4]; 4.62% in [5]; -0.02% in assay [6]. In addition, the inhibition in assay [7] was found to be 3.29%; in assay [8], 1.02%; in assay [9] it was 4.73%; in assay [10], 0.81%; in assay [11], 2.75%; in assay [12], 2.1%. The inhibition in [13] was 5.96%; in assay [14], 0.96%; in assay [15] it was 2.21%; in [16] it was 0.36%; in [17] it was -0.01%; in assay [18], 2.02%. Moreover, the inhibition was 2.58% in assay [19] and 1.75% in assay [20].
